# In the supplement of paper PMC4466140:
# B1: unnamed (peptide)
# chain: VNIPSPSSSPPPIPK
# B2: unnamed (peptide)
# chain: AVPPPPPPPPLPESL
# How the values were obtained:
# Experiment in all cases: SPOT peptide array binding signal intensity (averaged, normalized) (arbitrary units (background-subtracted, floor 0; scale differs between SH3 domains)); higher = stronger binding of the SH3 domain to the peptide
# AgAbp1 = biological target: AgAbp1
# Method in brief: (§1)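 Peptides were synthetic 15-mers on cellulose membranes, with every cysteine replaced by serine. They were incubated overnight at 4°C with GST-SH3 domains from four yeast species at 10 μg/ml in TBS-based blocking buffer. Binding signal, the replicate-averaged normalized and background-subtracted spot intensity, is in arbitrary units that differ between domains.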
# AgBbc1 = biological target: AgBbc1
# Method in brief: as §1
# AgBem1-D1 = biological target: AgBem1-D1
# Method in brief: as §1
# AgBzz1-D1 = biological target: AgBzz1-D1
# Method in brief: as §1
# AgBzz1-D2 = biological target: AgBzz1-D2
# Method in brief: as §1
# AgCyk3 = biological target: AgCyk3
# Method in brief: as §1
# AgFus1 = biological target: AgFus1
# Method in brief: as §1
# AgHof1 = biological target: AgHof1
# Method in brief: as §1
# AgHse1 = biological target: AgHse1
# Method in brief: as §1
# AgLsb1 = biological target: AgLsb1
# Method in brief: as §1
# AgLsb4 = biological target: AgLsb4
# Method in brief: as §1
# AgMyo5 = biological target: AgMyo5
# Method in brief: as §1
# AgNbp2 = biological target: AgNbp2
# Method in brief: as §1
# AgRvs167 = biological target: AgRvs167
# Method in brief: as §1
# AgSho1 = biological target: AgSho1
# Method in brief: as §1
# AgSla1-D1-D2 = biological target: AgSla1-D1-D2
# Method in brief: as §1
# AgSla1-D3 = biological target: AgSla1-D3
# Method in brief: as §1
# CaAbp1-D1 = biological target: CaAbp1-D1
# Method in brief: as §1
# CaAbp1-D2 = biological target: CaAbp1-D2
# Method in brief: as §1
# CaBbc1 = biological target: CaBbc1
# Method in brief: as §1
# CaBem1-D1 = biological target: CaBem1-D1
# Method in brief: as §1
# CaBzz1-D1 = biological target: CaBzz1-D1
# Method in brief: as §1
# CaBzz1-D2 = biological target: CaBzz1-D2
# Method in brief: as §1
# CaCyk3 = biological target: CaCyk3
# Method in brief: as §1
# CaFus1 = biological target: CaFus1
# Method in brief: as §1
# CaHof1 = biological target: CaHof1
# Method in brief: as §1
# CaHse1 = biological target: CaHse1
# Method in brief: as §1
# CaLsb1 = biological target: CaLsb1
# Method in brief: as §1
# CaLsb4 = biological target: CaLsb4
# Method in brief: as §1
# CaMyo5 = biological target: CaMyo5
# Method in brief: as §1
# CaNbp2 = biological target: CaNbp2
# Method in brief: as §1
# CaRvs167 = biological target: CaRvs167
# Method in brief: as §1
# CaRvs167-3 = biological target: CaRvs167-3
# Method in brief: as §1
# CaSho1 = biological target: CaSho1
# Method in brief: as §1
# CaSla1-D1-D2 = biological target: CaSla1-D1-D2
# Method in brief: as §1
# CaSla1-D3 = biological target: CaSla1-D3
# Method in brief: as §1
# ScAbp1 = biological target: ScAbp1
# Method in brief: as §1
# ScBbc1 = biological target: ScBbc1
# Method in brief: as §1
# ScBem1-D1 = biological target: ScBem1-D1
# Method in brief: as §1
# ScBzz1-D1 = biological target: ScBzz1-D1
# Method in brief: as §1
# ScBzz1-D2 = biological target: ScBzz1-D2
# Method in brief: as §1
# ScCyk3 = biological target: ScCyk3
# Method in brief: as §1
# ScFus1 = biological target: ScFus1
# Method in brief: as §1
# ScHof1 = biological target: ScHof1
# Method in brief: as §1
# ScHse1 = biological target: ScHse1
# Method in brief: as §1
# ScLsb1 = biological target: ScLsb1
# Method in brief: as §1
# ScLsb2 = biological target: ScLsb2
# Method in brief: as §1
# ScLsb3 = biological target: ScLsb3
# Method in brief: as §1
# ScLsb4 = biological target: ScLsb4
# Method in brief: as §1
# ScMyo3 = biological target: ScMyo3
# Method in brief: as §1
# ScMyo5 = biological target: ScMyo5
# Method in brief: as §1
# ScNbp2 = biological target: ScNbp2
# Method in brief: as §1
# ScPex13 = biological target: ScPex13
# Method in brief: as §1
# ScRvs167 = biological target: ScRvs167
# Method in brief: as §1
# ScSho1 = biological target: ScSho1
# Method in brief: as §1
# ScSla1-D1-D2 = biological target: ScSla1-D1-D2
# Method in brief: as §1
# ScSla1-D3 = biological target: ScSla1-D3
# Method in brief: as §1
# SpAbp1-D1 = biological target: SpAbp1-D1
# Method in brief: as §1
# SpBbc1 = biological target: SpBbc1
# Method in brief: as §1
# SpBzz1-D1 = biological target: SpBzz1-D1
# Method in brief: as §1
# SpBzz1-D2 = biological target: SpBzz1-D2
# Method in brief: as §1
# SpCyk3 = biological target: SpCyk3
# Method in brief: as §1
# SpHof1 = biological target: SpHof1
# Method in brief: as §1
# SpHof1-2 = biological target: SpHof1-2
# Method in brief: as §1
# SpHof1-3 = biological target: SpHof1-3
# Method in brief: as §1
# SpHse1 = biological target: SpHse1
# Method in brief: as §1
# SpLsb1 = biological target: SpLsb1
# Method in brief: as §1
# SpLsb4 = biological target: SpLsb4
# Method in brief: as §1
# SpMyo1 = biological target: SpMyo1
# Method in brief: as §1
# SpNbp2 = biological target: SpNbp2
# Method in brief: as §1
# SpPex13 = biological target: SpPex13
# Method in brief: as §1
# SpRvs167 = biological target: SpRvs167
# Method in brief: as §1
# SpSla1-D1-D2 = biological target: SpSla1-D1-D2
# Method in brief: as §1
# SpSla1-D3 = biological target: SpSla1-D3
# Method in brief: as §1
binder,measurement,setting,value
B1,SPOT peptide array binding signal intensity,AgAbp1,8
same,SPOT peptide array binding signal intensity,AgBbc1,≤ 0
same,SPOT peptide array binding signal intensity,AgBem1-D1,28
same,SPOT peptide array binding signal intensity,AgBzz1-D1,≤ 0
same,SPOT peptide array binding signal intensity,AgBzz1-D2,5
same,SPOT peptide array binding signal intensity,AgCyk3,0.5
same,SPOT peptide array binding signal intensity,AgFus1,0.5
same,SPOT peptide array binding signal intensity,AgHof1,≤ 0
same,SPOT peptide array binding signal intensity,AgHse1,20.5
same,SPOT peptide array binding signal intensity,AgLsb1,≤ 0
same,SPOT peptide array binding signal intensity,AgLsb4,≤ 0
same,SPOT peptide array binding signal intensity,AgMyo5,2570
same,SPOT peptide array binding signal intensity,AgNbp2,≤ 0
same,SPOT peptide array binding signal intensity,AgRvs167,0.5
same,SPOT peptide array binding signal intensity,AgSho1,≤ 0
same,SPOT peptide array binding signal intensity,AgSla1-D1-D2,8
same,SPOT peptide array binding signal intensity,AgSla1-D3,≤ 0
same,SPOT peptide array binding signal intensity,CaAbp1-D1,5
same,SPOT peptide array binding signal intensity,CaAbp1-D2,9
same,SPOT peptide array binding signal intensity,CaBbc1,≤ 0
same,SPOT peptide array binding signal intensity,CaBem1-D1,10
same,SPOT peptide array binding signal intensity,CaBzz1-D1,34
same,SPOT peptide array binding signal intensity,CaBzz1-D2,4.75
same,SPOT peptide array binding signal intensity,CaCyk3,≤ 0
same,SPOT peptide array binding signal intensity,CaFus1,47.5
same,SPOT peptide array binding signal intensity,CaHof1,0.5
same,SPOT peptide array binding signal intensity,CaHse1,≤ 0
same,SPOT peptide array binding signal intensity,CaLsb1,≤ 0
same,SPOT peptide array binding signal intensity,CaLsb4,≤ 0
same,SPOT peptide array binding signal intensity,CaMyo5,1400
B2,SPOT peptide array binding signal intensity,AgAbp1,8.5
same,SPOT peptide array binding signal intensity,AgBbc1,0.5
same,SPOT peptide array binding signal intensity,AgBem1-D1,≤ 0
same,SPOT peptide array binding signal intensity,AgBzz1-D1,1
same,SPOT peptide array binding signal intensity,AgBzz1-D2,5.5
same,SPOT peptide array binding signal intensity,AgCyk3,≤ 0
same,SPOT peptide array binding signal intensity,AgFus1,2
same,SPOT peptide array binding signal intensity,AgHof1,182
same,SPOT peptide array binding signal intensity,AgHse1,26
same,SPOT peptide array binding signal intensity,AgLsb1,0.5
same,SPOT peptide array binding signal intensity,AgLsb4,3
same,SPOT peptide array binding signal intensity,AgMyo5,188
same,SPOT peptide array binding signal intensity,AgNbp2,18
same,SPOT peptide array binding signal intensity,AgRvs167,0.667
same,SPOT peptide array binding signal intensity,AgSho1,1
same,SPOT peptide array binding signal intensity,AgSla1-D1-D2,≤ 0
same,SPOT peptide array binding signal intensity,AgSla1-D3,2
same,SPOT peptide array binding signal intensity,CaAbp1-D1,1
same,SPOT peptide array binding signal intensity,CaAbp1-D2,1
same,SPOT peptide array binding signal intensity,CaBbc1,≤ 0
same,SPOT peptide array binding signal intensity,CaBem1-D1,1
same,SPOT peptide array binding signal intensity,CaBzz1-D1,951
same,SPOT peptide array binding signal intensity,CaBzz1-D2,158
same,SPOT peptide array binding signal intensity,CaCyk3,≤ 0
same,SPOT peptide array binding signal intensity,CaFus1,2
same,SPOT peptide array binding signal intensity,CaHof1,0.5
same,SPOT peptide array binding signal intensity,CaHse1,4.75
same,SPOT peptide array binding signal intensity,CaLsb1,0.5
same,SPOT peptide array binding signal intensity,CaLsb4,≤ 0
same,SPOT peptide array binding signal intensity,CaMyo5,29
same,SPOT peptide array binding signal intensity,CaNbp2,23.5
same,SPOT peptide array binding signal intensity,CaRvs167,3.67
same,SPOT peptide array binding signal intensity,CaRvs167-3,1.5
same,SPOT peptide array binding signal intensity,CaSho1,4.5
same,SPOT peptide array binding signal intensity,CaSla1-D1-D2,≤ 0
same,SPOT peptide array binding signal intensity,CaSla1-D3,≤ 0
same,SPOT peptide array binding signal intensity,ScAbp1,≤ 0
same,SPOT peptide array binding signal intensity,ScBbc1,≤ 0
same,SPOT peptide array binding signal intensity,ScBem1-D1,≤ 0
same,SPOT peptide array binding signal intensity,ScBzz1-D1,13
same,SPOT peptide array binding signal intensity,ScBzz1-D2,≤ 0
same,SPOT peptide array binding signal intensity,ScCyk3,1
same,SPOT peptide array binding signal intensity,ScFus1,≤ 0
same,SPOT peptide array binding signal intensity,ScHof1,13.5
same,SPOT peptide array binding signal intensity,ScHse1,34
same,SPOT peptide array binding signal intensity,ScLsb1,≤ 0
same,SPOT peptide array binding signal intensity,ScLsb2,≤ 0
same,SPOT peptide array binding signal intensity,ScLsb3,≤ 0
same,SPOT peptide array binding signal intensity,ScLsb4,≤ 0
same,SPOT peptide array binding signal intensity,ScMyo3,1190
same,SPOT peptide array binding signal intensity,ScMyo5,712
same,SPOT peptide array binding signal intensity,ScNbp2,22
same,SPOT peptide array binding signal intensity,ScPex13,538
same,SPOT peptide array binding signal intensity,ScRvs167,2.33
same,SPOT peptide array binding signal intensity,ScSho1,≤ 0
same,SPOT peptide array binding signal intensity,ScSla1-D1-D2,≤ 0
same,SPOT peptide array binding signal intensity,ScSla1-D3,1.25
same,SPOT peptide array binding signal intensity,SpAbp1-D1,6
same,SPOT peptide array binding signal intensity,SpBbc1,3
same,SPOT peptide array binding signal intensity,SpBzz1-D1,3120
same,SPOT peptide array binding signal intensity,SpBzz1-D2,4.25
same,SPOT peptide array binding signal intensity,SpCyk3,≤ 0
same,SPOT peptide array binding signal intensity,SpHof1,≤ 0
same,SPOT peptide array binding signal intensity,SpHof1-2,≤ 0
same,SPOT peptide array binding signal intensity,SpHof1-3,≤ 0
same,SPOT peptide array binding signal intensity,SpHse1,10.5
same,SPOT peptide array binding signal intensity,SpLsb1,4.75
same,SPOT peptide array binding signal intensity,SpLsb4,27
same,SPOT peptide array binding signal intensity,SpMyo1,980
same,SPOT peptide array binding signal intensity,SpNbp2,16
same,SPOT peptide array binding signal intensity,SpPex13,≤ 0
same,SPOT peptide array binding signal intensity,SpRvs167,64.7
same,SPOT peptide array binding signal intensity,SpSla1-D1-D2,1
same,SPOT peptide array binding signal intensity,SpSla1-D3,≤ 0
